Shown are actives, neighbours in structure and some others; about 6.5% of the full set was active somewhere.
VACV mCherry inh = qHTS for Stage-Specific Inhibitors of Vaccinia Orthopoxvirus: mCherry Reporter Primary qHTS; Vaccinia virus mCherry reporter infection, fluorescence; Potency, µM (top dose mostly 36.5 µM), for inactives: top-dose activity change, negative = inhibition, most hits filed as inhibitors; 0.63% of 310,000 active; AID 720579, 2013; calls by dose curve; tested in A549 cells; also: potency is read from the fitted curve at half-maximal effect; nearly all actives have a fitted effect of over 35% in size
HCMV inh = qHTS Assay for inhibitors of the human cytomegalovirus (HCMV); 4.5% of 410,000 active; activity change, negative = inhibition, % at 57.5 µM; HFF cells, HCMV-luciferase reporter, 72 h; active compounds read low; AID 1259415, 2018; in the data active = activity change below about -60%; inconclusive = no clear call, values can overlap the other calls; inactive = above about -39%
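Inhibition of viral replication was scored as loss of reporter luminescence in HFFs infected with HCMV-luciferase (MOI 1 PFU/cell) for 72 h; compounds tested at 2 doses, normalized to buffer and Salinomycin controls.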
FMDV antiviral = High Throughput Screening for Foot and Mouth Disease Virus Antivirals. 1.2% of 410,000 active. Potency, µM (doses to about 57.9 µM), without a hit: at the highest dose activity change, negative = inhibition, usual class: inhibitors. FMDV antiviral cell-based qHTS. AID 1159524, 2015; calls by dose curve; tested in HEK293T cells; also: read-out not given here; potency is read from the fitted curve at half-maximal effect; nearly all actives have a fitted effect of over 45% in size
MARV entry inh = qHTS for inhibitors of binding or entry into cells for Marburg Virus. Marburg virus pseudotyped entry inhibition, cell reporter. Potency, µM (highest dose often 37.8 µM), for inactives: at the highest dose activity change, negative = inhibition, most hits filed as inhibitors. 1.8% of 300,000 active; calls by dose curve; tested in HEK293 cells; also: potency is read from the fitted curve at half-maximal effect
LASV entry inh = qHTS for Inhibitors of binding or entry into cells for Lassa Virus; Lassa virus pseudotype entry inhibition, cell reporter; Potency, µM (highest dose often 37.9 µM), without a hit: at the top dose activity change, negative = inhibition, usual class: inhibitors; 1.2% of 300,000 active; AID 540256, 2011; calls by dose curve; tested in HEK293 cells; also: potency is read from the fitted curve at half-maximal effect; nearly all actives have a fitted effect of over 50% in size
VACV Venus inh = qHTS for Stage-Specific Inhibitors of Vaccinia Orthopoxvirus: Venus Reporter Primary qHTS. Vaccinia virus Venus reporter expression, fluorescence. Potency, µM (highest dose often 36.5 µM), for the others: top-dose activity change, negative = inhibition, hits mostly inhibitors. 0.46% of 330,000 active. AID 720580, 2013; calls by dose curve; tested in A549 cells; also: potency is read from the fitted curve at half-maximal effect; nearly all actives have a fitted effect of over 30% in size
An asterisk follows results filed as active; ! = repeats disagree; [ ] = dose if it differs, or a comment. % is scaled to controls: 0 for no effect and ±100 for the full control effect.

Results for O=C(NCCc1ccccc1F)c1ccc2c(c1)OCCO2 ?
VACV mCherry inh: -7%; HCMV inh: -99*; FMDV antiviral: 2.8µM*; MARV entry inh: inconclusive; LASV entry inh: 0.89µM*; VACV Venus inh: -3%

Results for CCC1C(=O)NCCN1Cc1ccc2c(c1)CN(Cc1cccc(OC)c1OC)CCO2 (stereo not given) ?
VACV mCherry inh: -5%; FMDV antiviral: 3%; VACV Venus inh: -5%

Results for C[C@H]1CC[C@@H]2N(C1)C[C@H]1[C@@H]3C[C@H]4[C@@H](C/C(=N\O)[C@H]5C[C@@H](O)CC[C@@]54C)[C@@H]3CC[C@H]1[C@]2(C)O ?
FMDV antiviral: -7%

How did O=S(=O)(Cc1ccccc1)c1cnc2ccccc2n1 do in these assays?
HCMV inh: -33; FMDV antiviral: 11µM*; MARV entry inh: -14%; LASV entry inh: -13%; VACV Venus inh: -12%

How did CCCCC(=O)Nc1ccc(S(=O)(=O)N2CCCCC2c2cccnc2)cc1 (stereo not given) do in these assays?
VACV mCherry inh: -6%; HCMV inh: inconclusive; FMDV antiviral: -13%; MARV entry inh: 4%; LASV entry inh: -25%; VACV Venus inh: -21%

What do the screens show for `COc1ccc(-c2csc(NC(=S)NC(=O)/C=C/c3ccco3)n2)cc1Br`?
VACV mCherry inh: -3%; HCMV inh: -73*; FMDV antiviral: -9%; MARV entry inh: -14%[46.1 µM]; LASV entry inh: inconclusive; VACV Venus inh: inconclusive

What do the screens show for `COCCNc1nc(-c2cc(-c3ccccc3)on2)cc(C(C)C)n1`?
VACV mCherry inh: -7%; HCMV inh: -63*; FMDV antiviral: -16%; VACV Venus inh: -15%

What do the screens show for `O=C(CN1C(=O)c2ccccc2S1(=O)=O)c1ccc(O)c(O)c1`?
VACV mCherry inh: inconclusive; HCMV inh: -15; FMDV antiviral: 23%; MARV entry inh: inconclusive; LASV entry inh: inconclusive; VACV Venus inh: 8%

How did CC(=O)c1c(C)[nH]c(-c2ccccc2)nc1=S do in these assays?
VACV mCherry inh: inactive[7.34 µM]; HCMV inh: 35; FMDV antiviral: 17%; MARV entry inh: 15%[46.1 µM]; LASV entry inh: 12%; VACV Venus inh: 4%[7.34 µM]

What do the screens show for `CCOC(=O)N1CCN(Cc2nc3cc(NC(=O)c4cccc(C)c4)ccc3n2C(C)C)CC1`?
VACV mCherry inh: inconclusive; HCMV inh: -94*; FMDV antiviral: inconclusive; MARV entry inh: inconclusive; LASV entry inh: -4%[46.1 µM]; VACV Venus inh: inconclusive

What do the screens show for `COc1ccc2cc([C@@H](C)C(=O)O)ccc2c1`?
VACV mCherry inh: -13%; HCMV inh: 51; FMDV antiviral: 2.2µM*; VACV Venus inh: -15%

Results for CCCC(c1nnnn1C(C)(C)CC)N(Cc1ccco1)Cc1cc2ccc(OC)cc2[nH]c1=O (stereo not given) ?
VACV mCherry inh: inconclusive; HCMV inh: -14; FMDV antiviral: -13%; MARV entry inh: 13µM*; LASV entry inh: inconclusive; VACV Venus inh: inconclusive

What do the screens show for `O=C(Nc1nnc(-c2ccc(F)cc2)o1)c1cccc([N+](=O)[O-])c1`?
VACV mCherry inh: inconclusive; HCMV inh: -98*; FMDV antiviral: 19%; MARV entry inh: inconclusive; LASV entry inh: -25%; VACV Venus inh: inconclusive

How did COc1nc(-c2ccncc2)nc2ccccc12 do in these assays?
VACV mCherry inh: -17%; HCMV inh: 28; FMDV antiviral: -18%; MARV entry inh: -29%; LASV entry inh: 27%; VACV Venus inh: -10%

What do the screens show for `CCOc1ccc(CN2CCN(c3ncnc4scc(-c5ccccc5)c34)CC2)cc1`?
VACV mCherry inh: inactive; HCMV inh: 38; FMDV antiviral: inconclusive; MARV entry inh: 0%; LASV entry inh: -18%; VACV Venus inh: -11%

What do the screens show for `COc1ccc(-c2cc(-c3ccccc3)[n+](C)c(-c3ccccc3)c2)cc1`?
VACV mCherry inh: inactive; HCMV inh: -101*; FMDV antiviral: inconclusive; MARV entry inh: 6.3µM*; LASV entry inh: inconclusive; VACV Venus inh: -11%

Results for O=C(NCc1ccncn1)[C@H]1[C@H](CO)[C@H]2Cn3c(cccc3=O)[C@@H]1N2CC1CC1 ?
HCMV inh: 1

How did CCCNCC(O)Cn1c2ccccc2n2c(=O)cc(C)c(C#N)c12 (stereo not given) do in these assays?
VACV mCherry inh: 1%; HCMV inh: -61*; FMDV antiviral: 0%; MARV entry inh: inconclusive; LASV entry inh: 16%; VACV Venus inh: -6%

What do the screens show for `O=C1Cc2c([nH]c3ccc(Br)cc23)-c2ccccc2N1`?
VACV mCherry inh: inconclusive; HCMV inh: -75*; FMDV antiviral: 22%; MARV entry inh: inconclusive; LASV entry inh: inconclusive; VACV Venus inh: inconclusive

What do the screens show for `Cc1cc(SCC(=O)c2ccc(O)c(O)c2)n2nc(C)c(-c3ccccc3)c2n1`?
VACV mCherry inh: 11µM*; HCMV inh: -30; FMDV antiviral: -22%; VACV Venus inh: -29%

How did CNc1ccccc1C(C)(C)c1cc(-c2cccc([N+](=O)[O-])c2)no1 do in these assays?
VACV mCherry inh: inconclusive; HCMV inh: inconclusive; FMDV antiviral: -8%; MARV entry inh: 4.5µM*; LASV entry inh: inconclusive; VACV Venus inh: -4%

How did CC(C)(C)OC(=O)N1CCN(C(=O)Cn2cc(CCO)nn2)CC1 do in these assays?
VACV mCherry inh: -14%; HCMV inh: 64; FMDV antiviral: -2%; VACV Venus inh: -5%

How did Cc1cc(Br)ccc1SCC(=O)NCC(c1ccco1)N1CCCCC1 (stereo not given) do in these assays?
VACV mCherry inh: inactive; HCMV inh: -17; FMDV antiviral: -23%; MARV entry inh: inconclusive; LASV entry inh: -18%; VACV Venus inh: -4%

What do the screens show for `Cc1ccc2c(C(=O)CNc3nccs3)c[nH]c2c1`?
VACV mCherry inh: -14%; VACV Venus inh: -13%

How did Cc1cc2nccc(-c3ccco3)n2n1 do in these assays?
VACV mCherry inh: -9%; HCMV inh: -30; FMDV antiviral: -4%; MARV entry inh: inconclusive; LASV entry inh: -1%; VACV Venus inh: -5%

What do the screens show for `N/C(Cc1ccc(Cl)cc1)=N\OC(=O)c1cccc2ccccc12`?
VACV mCherry inh: -16%; HCMV inh: -19; FMDV antiviral: inconclusive; MARV entry inh: inconclusive; LASV entry inh: 12µM*; VACV Venus inh: -13%

Results for Cc1cc(/C=C2\SC(=Nc3ccccc3)NC2=O)c(C)n1-c1ccc(S(N)(=O)=O)cc1 ?
HCMV inh: -96*; FMDV antiviral: inconclusive; MARV entry inh: 8.9µM*; LASV entry inh: inconclusive; VACV Venus inh: inconclusive

What do the screens show for `CC(=O)c1ccc(N2CCN(C(=O)c3ccc(-c4ccccc4)cc3)CC2)cc1`?
VACV mCherry inh: inactive; HCMV inh: -66*; FMDV antiviral: -8%; MARV entry inh: -22%[46.1 µM]; LASV entry inh: inconclusive; VACV Venus inh: -9%

Screens as filed in PubChem.
